# According to the supplement of paper PMC8728848:
# This is one part of a sample in which the strongest signals are shown more often than they occur.
# B1: EUL D1A (Oryza sativa) (protein)
# chain: MFGFGHHHNQAPAAPSDPNQIFKIFCRANENYCLTVRDSAVVLAPVNPKDEHQHWFKDMRFSTKVKDGEGMPAFALVNKATGLAVKHSLGQSHPVKLVPFNPEYEDASVLWTESKDVGKGFRCIRMVNNTRLNLDAFHGDKDHGGVRDGTTVVLWEWCKGDNQSWKILPWGPEAHSSSPGAATACTIGGVPVHTVRVFSAAGEDYCLTVRNGTACLAPKNPRDDYQHWIKDMRHSNKIRDEEGYPAFALVNKVTGEAIKHSTGQGHPVKLVPYNPEYQDESVLWTESKDVGKGFRCIRMVNNIYLNFDAFHGDKDHGGIHDGTEIVLWKWCEGDNQRWKILPWILEQKLISEEDLNSAVDHHHHHH
# Key:
# Experiment in all cases: glycan array binding signal (z-score within array); higher = stronger binding
# Details in all cases: glycan notation: IUPAC condensed, linker removed
# Fuc(a1-2)Gal(b1-3)GalNAc = target: Fuc(a1-2)Gal(b1-3)GalNAc
# Summary of the method: (§1)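 From the Consortium for Functional Glycomics database, 3228 arrays were curated, keeping only those whose protein sequence was available. Binding is given as a within-array Z-score averaged across arrays sharing a protein sequence and across linkers. Negative Z-scores can be read as non-binding.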
# [1] = target: Fuc(a1-2)Gal(b1-3)GlcNAc(b1-3)[Neu5Ac(a2-6)Gal(b1-4)GlcNAc(b1-6)]Gal(b1-4)Glc
# Summary of the method: as §1
# [2] = target: Fuc(a1-2)Gal(b1-3)GlcNAc6S
# Summary of the method: as §1
# [3] = target: Fuc(a1-2)Gal(b1-3)[Fuc(a1-4)]GlcNAc(b1-2)Man(a1-3)[Fuc(a1-2)Gal(b1-3)[Fuc(a1-4)]GlcNAc(b1-2)Man(a1-6)]Man(b1-4)GlcNAc(b1-4)[Fuc(a1-6)]GlcNAc(b1-4)[Fuc(a1-6)]GlcNAc
# Summary of the method: as §1
# [4] = target: Fuc(a1-2)Gal(b1-3)[Fuc(a1-4)]GlcNAc(b1-3)[Gal(b1-4)GlcNAc(b1-6)]Gal(b1-4)Glc
# Summary of the method: as §1
# [5] = target: Fuc(a1-2)[Gal(a1-3)]Gal(b1-3)GlcNAc(b1-2)Man(a1-3)[Fuc(a1-2)[Gal(a1-3)]Gal(b1-3)GlcNAc(b1-2)Man(a1-6)]Man(b1-4)GlcNAc(b1-4)GlcNAc
# Summary of the method: as §1
# [6] = target: Fuc(a1-2)[Gal(a1-3)]Gal(b1-3)GlcNAc(b1-2)Man(a1-3)[Fuc(a1-2)[Gal(a1-3)]Gal(b1-3)GlcNAc(b1-2)Man(a1-6)]Man(b1-4)GlcNAc(b1-4)[Fuc(a1-6)]GlcNAc
# Summary of the method: as §1
# [7] = target: Fuc(a1-2)[Gal(a1-3)]Gal(b1-3)GlcNAc(b1-3)GalNAc
# Summary of the method: as §1
# [8] = target: Fuc(a1-2)[Gal(a1-3)]Gal(b1-4)GlcNAc(b1-2)Man(a1-3)[Fuc(a1-2)[Gal(a1-3)]Gal(b1-4)GlcNAc(b1-2)Man(a1-6)]Man(b1-4)GlcNAc(b1-4)[Fuc(a1-6)]GlcNAc
# Summary of the method: as §1
# [9] = target: Fuc(a1-2)[GalNAc(a1-3)]Gal
# Summary of the method: as §1
# [10] = target: Fuc(a1-2)[GalNAc(a1-3)]Gal(b1-3)GlcNAc(b1-3)GalNAc
# Summary of the method: as §1
# [11] = target: Fuc(a1-2)[GalNAc(a1-4)]Gal(b1-4)GlcNAc
# Summary of the method: as §1
# [12] = target: Fuc(a1-3)[Gal(b1-4)]Glc6S
# Summary of the method: as §1
# Gal(a1-3)Gal(b1-4)GlcNAc = target: Gal(a1-3)Gal(b1-4)GlcNAc
# Summary of the method: as §1
# Gal(b1-3)GalNAc(b1-3)Gal = target: Gal(b1-3)GalNAc(b1-3)Gal
# Summary of the method: as §1
# [13] = target: Gal(b1-3)[Fuc(a1-4)]GlcNAc(b1-2)Man(a1-3)[Gal(b1-3)[Fuc(a1-4)]GlcNAc(b1-2)Man(a1-6)]Man(b1-4)GlcNAc(b1-4)[Fuc(a1-6)]GlcNAc
# Summary of the method: as §1
# [14] = target: Gal(b1-4)GlcNAc(b1-3)Gal(b1-4)GlcNAc(b1-3)Gal(b1-4)GlcNAc(b1-2)Man(a1-3)[Gal(b1-4)GlcNAc(b1-3)Gal(b1-4)GlcNAc(b1-3)Gal(b1-4)GlcNAc(b1-2)Man(a1-6)]Man(b1-4)GlcNAc(b1-4)GlcNAc
# Summary of the method: as §1
# [15] = target: Gal(b1-4)GlcNAc(b1-3)Gal(b1-4)GlcNAc(b1-3)Gal(b1-4)GlcNAc(b1-2)[Gal(b1-4)GlcNAc(b1-3)Gal(b1-4)GlcNAc(b1-3)Gal(b1-4)GlcNAc(b1-6)]Man(a1-6)[Gal(b1-4)GlcNAc(b1-3)Gal(b1-4)GlcNAc(b1-3)Gal(b1-4)GlcNAc(b1-2)Man(a1-3)]Man(b1-4)GlcNAc(b1-4)[Fuc(a1-6)]GlcNAc
# Summary of the method: as §1
# [16] = target: Gal(b1-4)GlcNAc(b1-3)Gal(b1-4)GlcNAc(b1-3)Gal(b1-4)GlcNAc(b1-3)Gal(b1-4)GlcNAc(b1-2)Man(a1-3)[Gal(b1-4)GlcNAc(b1-3)Gal(b1-4)GlcNAc(b1-3)Gal(b1-4)GlcNAc(b1-3)Gal(b1-4)GlcNAc(b1-2)Man(a1-6)]Man(b1-4)GlcNAc(b1-4)GlcNAc
# Summary of the method: as §1
# [17] = target: Gal(b1-4)GlcNAc(b1-3)Gal(b1-4)GlcNAc(b1-3)Gal(b1-4)GlcNAc(b1-3)Gal(b1-4)GlcNAc(b1-2)[Gal(b1-4)GlcNAc(b1-3)Gal(b1-4)GlcNAc(b1-3)Gal(b1-4)GlcNAc(b1-3)Gal(b1-4)GlcNAc(b1-6)]Man(a1-6)[Gal(b1-4)GlcNAc(b1-3)Gal(b1-4)GlcNAc(b1-3)Gal(b1-4)GlcNAc(b1-3)Gal(b1-4)GlcNAc(b1-2)Man(a1-3)]Man(b1-4)GlcNAc(b1-4)[Fuc(a1-6)]GlcNAc
# Summary of the method: as §1
# [18] = target: Gal(b1-4)GlcNAc(b1-3)Gal(b1-4)GlcNAc(b1-6)[Gal(b1-3)]GalNAc
# Summary of the method: as §1
# [19] = target: Gal(b1-4)GlcNAc(b1-3)Gal(b1-4)[Fuc(a1-3)]GlcNAc(b1-3)Gal(b1-4)[Fuc(a1-3)]GlcNAc
# Summary of the method: as §1
# [20] = target: Gal(b1-4)GlcNAc(b1-6)GalNAc
# Summary of the method: as §1
# [21] = target: Gal3S(b1-4)[Fuc(a1-3)]Glc6S
# Summary of the method: as §1
# Gal6S(b1-4)GlcNAc = target: Gal6S(b1-4)GlcNAc
# Summary of the method: as §1
# [22] = target: GalNAc(b1-3)Gal(a1-4)Gal(b1-4)GlcNAc(b1-3)Gal(b1-4)Glc
# Summary of the method: as §1
# [23] = target: GlcNAc(a1-4)Gal(b1-4)GalNAc
# Summary of the method: as §1
# [24] = target: GlcNAc(a1-6)Gal(b1-4)GlcNAc
# Summary of the method: as §1
# [25] = target: GlcNAc(b1-2)Man(a1-3)[GlcNAc(b1-2)Man(a1-6)]Man(b1-4)GlcNAc(b1-4)[Fuc(a1-6)]GlcNAc
# Summary of the method: as §1
# [26] = target: GlcNAc(b1-3)Gal(b1-4)GlcNAc(b1-3)Gal(b1-4)GlcNAc(b1-3)Gal(b1-4)GlcNAc(b1-3)Gal(b1-4)GlcNAc(b1-2)Man(a1-3)[GlcNAc(b1-3)Gal(b1-4)GlcNAc(b1-3)Gal(b1-4)GlcNAc(b1-3)Gal(b1-4)GlcNAc(b1-3)Gal(b1-4)GlcNAc(b1-2)Man(a1-6)]Man(b1-4)GlcNAc(b1-4)[Fuc(a1-6)]GlcNAc
# Summary of the method: as §1
# [27] = target: GlcNAc(b1-4)Gal(b1-4)GlcNAc
# Summary of the method: as §1
# [28] = target: GlcNAc(b1-4)GlcNAc(b1-4)GlcNAc(b1-4)GlcNAc(b1-4)GlcNAc
# Summary of the method: as §1
# [29] = target: Man(a1-2)Man(a1-6)[Man(a1-3)]Man(a1-6)[Man(a1-2)Man(a1-2)Man(a1-3)]Man
# Summary of the method: as §1
# [30] = target: Man(a1-3)[Man(a1-6)]Man(a1-6)[Man(a1-3)]Man
# Summary of the method: as §1
# [31] = target: Neu5Ac(a2-3)Gal(b1-3)GalNAc
# Summary of the method: as §1
# [32] = target: Neu5Ac(a2-3)Gal(b1-3)GalNAc6S
# Summary of the method: as §1
# [33] = target: Neu5Ac(a2-3)Gal(b1-3)GlcNAc(b1-6)GalNAc
# Summary of the method: as §1
# [34] = target: Neu5Ac(a2-3)Gal(b1-4)GlcNAc(b1-6)[Neu5Ac(a2-3)Gal(b1-3)]GalNAc
# Summary of the method: as §1
# [35] = target: Neu5Ac(a2-3)Gal6S(b1-4)[Fuc(a1-3)]GlcNAc
# Summary of the method: as §1
# [36] = target: Neu5Ac(a2-6)Gal(b1-4)GlcNAc(b1-2)Man(a1-6)[GlcNAc(b1-2)Man(a1-3)]Man(b1-4)GlcNAc(b1-4)GlcNAc
# Summary of the method: as §1
# [37] = target: Neu5Ac(a2-6)Gal(b1-4)GlcNAc(b1-6)[Gal(b1-3)]GalNAc
# Summary of the method: as §1
# [38] = target: Neu5Ac(a2-8)Neu5Ac(a2-3)Gal(b1-3)GalNAc(b1-4)[Neu5Ac(a2-8)Neu5Ac(a2-3)]Gal(b1-4)Glc
# Summary of the method: as §1
# [39] = target: Neu5Ac9Ac(a2-3)Gal(b1-3)GlcNAc
# Summary of the method: as §1
# [40] = target: Neu5Ac9Ac(a2-6)Gal(b1-4)GlcNAc
# Summary of the method: as §1
# [41] = target: Neu5Gc(a2-3)Gal(b1-3)[Fuc(a1-4)]GlcNAc
# Summary of the method: as §1
# [42] = target: Neu5Gc(a2-8)Neu5Gc(a2-6)Gal(b1-4)GlcNAc
# Summary of the method: as §1
binder,measurement,setting,value
B1,glycan array binding signal (z-score),Fuc(a1-2)Gal(b1-3)GalNAc,-0.934
same,glycan array binding signal (z-score),[1],-0.444
same,glycan array binding signal (z-score),[2],0.203
same,glycan array binding signal (z-score),[3],2.92
same,glycan array binding signal (z-score),[4],1.23
same,glycan array binding signal (z-score),[5],0.066
same,glycan array binding signal (z-score),[6],-1.06
same,glycan array binding signal (z-score),[7],-0.79
same,glycan array binding signal (z-score),[8],0.315
same,glycan array binding signal (z-score),[9],-0.299
same,glycan array binding signal (z-score),[10],0.318
same,glycan array binding signal (z-score),[11],-0.759
same,glycan array binding signal (z-score),[12],1.6
same,glycan array binding signal (z-score),Gal(a1-3)Gal(b1-4)GlcNAc,-0.8
same,glycan array binding signal (z-score),Gal(b1-3)GalNAc(b1-3)Gal,-0.437
same,glycan array binding signal (z-score),[13],0.658
same,glycan array binding signal (z-score),[14],2.18
same,glycan array binding signal (z-score),[15],2.54
same,glycan array binding signal (z-score),[16],2.32
same,glycan array binding signal (z-score),[17],2.71
same,glycan array binding signal (z-score),[18],2.71
same,glycan array binding signal (z-score),[19],-0.649
same,glycan array binding signal (z-score),[20],0.031
same,glycan array binding signal (z-score),[21],2.51
same,glycan array binding signal (z-score),Gal6S(b1-4)GlcNAc,-0.407
same,glycan array binding signal (z-score),[22],-0.333
same,glycan array binding signal (z-score),[23],-0.573
same,glycan array binding signal (z-score),[24],2.67
same,glycan array binding signal (z-score),[25],2.33
same,glycan array binding signal (z-score),[26],1.58
same,glycan array binding signal (z-score),[27],-1.13
same,glycan array binding signal (z-score),[28],0.586
same,glycan array binding signal (z-score),[29],2.83
same,glycan array binding signal (z-score),[30],-0.067
same,glycan array binding signal (z-score),[31],-0.87
same,glycan array binding signal (z-score),[32],2.32
same,glycan array binding signal (z-score),[33],-1.15
same,glycan array binding signal (z-score),[34],2.69
same,glycan array binding signal (z-score),[35],-0.714
same,glycan array binding signal (z-score),[36],1.83
same,glycan array binding signal (z-score),[37],-0.319
same,glycan array binding signal (z-score),[38],0.293
same,glycan array binding signal (z-score),[39],-0.59
same,glycan array binding signal (z-score),[40],-0.088
same,glycan array binding signal (z-score),[41],0.008
same,glycan array binding signal (z-score),[42],-0.137
